Test results as given in PubChem BioAssay (NCI).
About 83,000 compounds went through this panel and 20% of them were active in at least one assay; those are over-represented in the sample as a whole.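 Growth was measured after 48 h exposure to one concentration of compound in 96-well plates. Values under 10 count as active.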 Calls of active or inactive are those of the source.

What was measured:
Assay in all cases: NCI-60 one-dose screen, 48 h (100 = growth as untreated, 0 = no growth, -100 = all killed)
Details in all cases: 10 µM unless noted
DU-145 prostate = tested on: DU-145 prostate
K-562 leukemia = tested on: K-562 leukemia
MALME-3M melanoma = tested on: MALME-3M melanoma
MDA-MB-231 breast = tested on: MDA-MB-231 breast
RXF 393 renal = tested on: RXF 393 renal
SF-268 CNS = tested on: SF-268 CNS
SF-539 CNS = tested on: SF-539 CNS
UACC-257 melanoma = tested on: UACC-257 melanoma
M14 melanoma = tested on: M14 melanoma
HCT-15 colon = tested on: HCT-15 colon
HT29 colon = tested on: HT29 colon
SNB-75 CNS = tested on: SNB-75 CNS
SNB-19 CNS = tested on: SNB-19 CNS
U251 CNS = tested on: U251 CNS
PC-3 prostate = tested on: PC-3 prostate
SK-MEL-5 melanoma = tested on: SK-MEL-5 melanoma
UACC-62 melanoma = tested on: UACC-62 melanoma
LOX IMVI melanoma = tested on: LOX IMVI melanoma
SK-MEL-28 melanoma = tested on: SK-MEL-28 melanoma

Measured: growth

COc1ccc(C(=O)C(C#N)c2cc(OC)c(OC)c(OC)c2)cc1 (centres undefined)
inactive: DU-145 prostate 114% | K-562 leukemia 98.1% | MALME-3M melanoma 106% | MDA-MB-231 breast 115% | RXF 393 renal 103% | SF-268 CNS 114% | SF-539 CNS 93.8% | UACC-257 melanoma 97.4% | M14 melanoma 102% | HCT-15 colon 102% | HT29 colon 99.2% | SNB-75 CNS 90.7% | SNB-19 CNS 108% | U251 CNS 98.2% | PC-3 prostate 99% | SK-MEL-5 melanoma 102% | UACC-62 melanoma 105% | LOX IMVI melanoma 97.8% | SK-MEL-28 melanoma 104%

N=c1n(Cc2ccccc2)c(N)cc(=O)n1Cc1ccccc1
active: DU-145 prostate -19.6% | RXF 393 renal -15.5% | SF-268 CNS 2.59% | SK-MEL-5 melanoma 2.83%
inactive: K-562 leukemia 21% | MALME-3M melanoma 23.3% | MDA-MB-231 breast 83% | SF-539 CNS 12.5% | UACC-257 melanoma 43.8% | M14 melanoma 84.6% | HCT-15 colon 45.8% | HT29 colon 26.8% | SNB-75 CNS 36.6% | SNB-19 CNS 52.8% | U251 CNS 25.4% | PC-3 prostate 37.5% | UACC-62 melanoma 33.8% | LOX IMVI melanoma 14.2% | SK-MEL-28 melanoma 60.8%

c1ccc(C(Nc2ccccn2)(c2ccccc2)c2ccccc2)cc1
inactive: DU-145 prostate 85.6% | K-562 leukemia 56% | MALME-3M melanoma 109% | MDA-MB-231 breast 66.8% | RXF 393 renal 82.9% | SF-268 CNS 99.5% | SF-539 CNS 86.4% | UACC-257 melanoma 97.4% | M14 melanoma 87.9% | HCT-15 colon 74.1% | HT29 colon 69.9% | SNB-75 CNS 74.8% | SNB-19 CNS 77.5% | U251 CNS 84.3% | PC-3 prostate 39.1% | SK-MEL-5 melanoma 70.3% | UACC-62 melanoma 59.3% | LOX IMVI melanoma 100% | SK-MEL-28 melanoma 98.5%

COc1cc2c(cc1OC)C(=O)C(Br)CC2 (centres undefined)
active: MALME-3M melanoma 3.69% | LOX IMVI melanoma -0.506%
inactive: DU-145 prostate 31.5% | K-562 leukemia 16.5% | MDA-MB-231 breast 42.6% | RXF 393 renal 40.8% | SF-268 CNS 64.6% | SF-539 CNS 68.2% | UACC-257 melanoma 56.7% | M14 melanoma 32% | HCT-15 colon 17.5% | HT29 colon 24.1% | SNB-75 CNS 53% | SNB-19 CNS 85.3% | U251 CNS 54% | PC-3 prostate 31.2% | SK-MEL-5 melanoma 53.2% | UACC-62 melanoma 33% | SK-MEL-28 melanoma 67.7%

CCc1ccc(Nc2cc(C)c3ccc(O)cc3n2)cc1
inactive: DU-145 prostate 94.8% | K-562 leukemia 20.3% | MALME-3M melanoma 17.5% | MDA-MB-231 breast 31.1% | RXF 393 renal 52.6% | SF-268 CNS 68.1% | SF-539 CNS 89.1% | UACC-257 melanoma 39.4% | M14 melanoma 45.4% | HCT-15 colon 70.7% | HT29 colon 19.6% | SNB-75 CNS 57.8% | SNB-19 CNS 96.5% | U251 CNS 60.9% | PC-3 prostate 62.2% | SK-MEL-5 melanoma 60.6% | UACC-62 melanoma 30.8% | LOX IMVI melanoma 48.5% | SK-MEL-28 melanoma 95.6%

CC(C)OC(=O)c1ccc([N+](=O)[O-])cc1
inactive: DU-145 prostate 116% | K-562 leukemia 117% | MALME-3M melanoma 131% | MDA-MB-231 breast 102% | RXF 393 renal 116% | SF-268 CNS 119% | SF-539 CNS 112% | UACC-257 melanoma 101% | M14 melanoma 108% | HCT-15 colon 107% | HT29 colon 102% | SNB-75 CNS 111% | SNB-19 CNS 109% | U251 CNS 106% | PC-3 prostate 102% | SK-MEL-5 melanoma 106% | UACC-62 melanoma 100% | LOX IMVI melanoma 98% | SK-MEL-28 melanoma 110%

COc1cc2cc(C(=O)Nc3ccccc3)c(N)nc2cc1OC
inactive: DU-145 prostate 12.7% | SF-268 CNS 26.2% | SF-539 CNS 34.3% | SNB-75 CNS 15.5% | SNB-19 CNS 21.2% | PC-3 prostate 17.7%
active: K-562 leukemia -49.2% | MALME-3M melanoma -78.2% | MDA-MB-231 breast -49.6% | RXF 393 renal -14.7% | UACC-257 melanoma -81.3% | M14 melanoma -67.3% | HCT-15 colon 2.25% | HT29 colon -70.6% | U251 CNS -6.06% | SK-MEL-5 melanoma -95.1% | UACC-62 melanoma -85.3% | LOX IMVI melanoma -93.3% | SK-MEL-28 melanoma -98.3%

CN(C)c1ccc(N2Cc3ccccc3OC3=C2C(=O)c2c(O)ccc(O)c2C3=O)cn1
active: DU-145 prostate -97.3% | K-562 leukemia -20.8% | MALME-3M melanoma -76.9% | MDA-MB-231 breast -93.6% | RXF 393 renal -87% | SF-268 CNS -32.5% | SF-539 CNS -63% | UACC-257 melanoma -89.9% | M14 melanoma -88.6% | HCT-15 colon -64.4% | HT29 colon -50.8% | SNB-75 CNS 0.378% | SNB-19 CNS 6.23% | U251 CNS -15.7% | PC-3 prostate -4.29% | SK-MEL-5 melanoma -81.3% | UACC-62 melanoma -87.4% | LOX IMVI melanoma -68.1% | SK-MEL-28 melanoma -82.8%

CCCCCCCCNC(C)C(O)c1ccc(SC(C)C)cc1 (centres undefined)
inactive: MDA-MB-231 breast 89.7% | RXF 393 renal 37.5% | SF-268 CNS 34.9% | SF-539 CNS 26.8% | UACC-257 melanoma 56% | HCT-15 colon 14.8% | SNB-75 CNS 74.8% | SNB-19 CNS 75.9% | U251 CNS 42.5% | SK-MEL-5 melanoma 68.4% | UACC-62 melanoma 92.7% | SK-MEL-28 melanoma 74.3%
active: DU-145 prostate -25.5% | K-562 leukemia -59.8% | MALME-3M melanoma -78% | M14 melanoma -17.4% | HT29 colon -45.4% | PC-3 prostate 7.49% | LOX IMVI melanoma -95.5%

C/C(=N\OC(=O)Nc1cccc(Cl)c1)c1ccccc1
inactive: DU-145 prostate 102% | K-562 leukemia 90.1% | MALME-3M melanoma 98.2% | MDA-MB-231 breast 103% | RXF 393 renal 87.5% | SF-268 CNS 113% | SF-539 CNS 104% | UACC-257 melanoma 104% | M14 melanoma 108% | HCT-15 colon 94.2% | HT29 colon 94.4% | SNB-75 CNS 80.4% | SNB-19 CNS 106% | U251 CNS 93.5% | PC-3 prostate 94% | SK-MEL-5 melanoma 94.8% | UACC-62 melanoma 93.7% | LOX IMVI melanoma 110% | SK-MEL-28 melanoma 95.2%

C=CC[C@]1(O)CC[C@H]2[C@@H]3CCc4cc(O)ccc4[C@H]3CC[C@@]21C
inactive: DU-145 prostate 102% | K-562 leukemia 56% | MALME-3M melanoma 93.3% | MDA-MB-231 breast 99.6% | RXF 393 renal 102% | SF-268 CNS 97.1% | SF-539 CNS 105% | UACC-257 melanoma 102% | M14 melanoma 94.3% | HCT-15 colon 81.4% | HT29 colon 91.2% | SNB-75 CNS 75.7% | SNB-19 CNS 94.4% | U251 CNS 93.4% | PC-3 prostate 85.6% | SK-MEL-5 melanoma 99.6% | UACC-62 melanoma 89.4% | LOX IMVI melanoma 92.6% | SK-MEL-28 melanoma 101%

O=C1Nc2ccccc2/C1=C/c1c[nH]c2ccccc12
inactive: DU-145 prostate 98.1% | K-562 leukemia 82.8% | MALME-3M melanoma 88.1% | MDA-MB-231 breast 71.7% | RXF 393 renal 90.9% | SF-268 CNS 87.8% | SF-539 CNS 80.6% | UACC-257 melanoma 89.2% | M14 melanoma 91.8% | HCT-15 colon 63.9% | HT29 colon 100% | SNB-75 CNS 62.1% | SNB-19 CNS 83.8% | U251 CNS 76.2% | PC-3 prostate 72.3% | SK-MEL-5 melanoma 94.2% | UACC-62 melanoma 81.8% | LOX IMVI melanoma 75.2% | SK-MEL-28 melanoma 101%

CCCCCCCCCCCCCC(=S)NCCCC[C@H](NC(=O)OCc1ccccc1)C(=O)Nc1ccccc1
inactive: DU-145 prostate 52.4% | K-562 leukemia 17.1% | MALME-3M melanoma 83.6% | MDA-MB-231 breast 17.5% | RXF 393 renal 69.1% | SF-268 CNS 43.3% | SF-539 CNS 75.3% | UACC-257 melanoma 69.1% | M14 melanoma 37.3% | HCT-15 colon 32.6% | HT29 colon 45.1% | SNB-75 CNS 55.4% | SNB-19 CNS 45.8% | U251 CNS 28.7% | PC-3 prostate 25.7% | SK-MEL-5 melanoma 68.6% | UACC-62 melanoma 43.1% | LOX IMVI melanoma 42.2% | SK-MEL-28 melanoma 72.2%

CC1=NC(c2ccc(Cl)cc2)C2=C(N1)/C(=C/c1ccc(Cl)cc1)CCC2 (centres undefined)
inactive: DU-145 prostate 105% | K-562 leukemia 76.6% | MALME-3M melanoma 96.4% | MDA-MB-231 breast 107% | RXF 393 renal 90.8% | SF-268 CNS 99.3% | SF-539 CNS 103% | UACC-257 melanoma 93.7% | M14 melanoma 65.3% | HCT-15 colon 79.8% | HT29 colon 54.4% | SNB-75 CNS 86.6% | SNB-19 CNS 102% | U251 CNS 66% | PC-3 prostate 89.1% | SK-MEL-5 melanoma 84.9% | UACC-62 melanoma 83.3% | LOX IMVI melanoma 36.8% | SK-MEL-28 melanoma 93.9%

CCc1ccc(Nc2ncnc3c2cnn3-c2cccc(Br)c2)cc1
inactive: DU-145 prostate 104% | K-562 leukemia 106% | MALME-3M melanoma 99% | MDA-MB-231 breast 103% | RXF 393 renal 100% | SF-268 CNS 98% | SF-539 CNS 102% | UACC-257 melanoma 88.6% | M14 melanoma 98.6% | HCT-15 colon 101% | HT29 colon 108% | SNB-75 CNS 78.4% | SNB-19 CNS 95.3% | U251 CNS 94.3% | PC-3 prostate 94.9% | SK-MEL-5 melanoma 96.6% | UACC-62 melanoma 91.7% | LOX IMVI melanoma 96.3% | SK-MEL-28 melanoma 107%

CCOP(=O)(O)OP(=O)(O)OCC
inactive: DU-145 prostate 105% | K-562 leukemia 89% | MALME-3M melanoma 98.1% | MDA-MB-231 breast 112% | RXF 393 renal 118% | SF-268 CNS 100% | SF-539 CNS 105% | UACC-257 melanoma 105% | M14 melanoma 100% | HCT-15 colon 98.5% | HT29 colon 102% | SNB-75 CNS 81.3% | SNB-19 CNS 106% | U251 CNS 105% | PC-3 prostate 104% | SK-MEL-5 melanoma 113% | UACC-62 melanoma 106% | LOX IMVI melanoma 92.7% | SK-MEL-28 melanoma 108%
